PubChem BioAssay (NCATS)
Where “and” joins values, the source holds several entries; their conditions need not be identical. Equal entries are not always repeated. Records with an inconclusive call do not appear. Calls of active or inactive are those of the source. Unless noted, calls come from the whole dose curve; as a rule, active = well fitted curve in the direction sought with a large enough effect; inconclusive = small, poorly fitted or top-dose-only effect, or another doubt; inactive = no such curve, though single readings can be large; an effect the other way counts as inactive or inconclusive.

Key:
[1] = test system: CAOV3; assay: Primary qHTS to identify gynecologic anti-cancer compounds using libraries of approved drugs and bioactive compounds (AID 1345084); settings: Gynecologic cancer cell panel viability, ATPlite luminescence, 48 h; series mostly up to 57.5 µM; note: % is set by controls: 0 for no effect and ±100 for the full control effect; nearly all actives have a fitted effect of over 55% in size
Summary of the method: (§1)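 In this quantitative HTS, cell killing is estimated from loss of ATP-dependent luciferase light. Cells see five compound concentrations over a 48 h exposure.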

[2] = test system: CASKI; assay: as above; settings: Gynecologic cancer cell panel viability, ATPlite luminescence, 48 h; series mostly up to 57.5 µM
Summary of the method: as §1

[3] = test system: Es-2; assay: as above; settings: Gynecologic cancer cell panel viability, ATPlite luminescence, 48 h; series mostly up to 57.5 µM
Summary of the method: as §1

[4] = test system: HeLa; assay: as above; settings: Gynecologic cancer cell panel viability, ATPlite luminescence, 48 h; series mostly up to 57.5 µM
Summary of the method: as §1

[5] = test system: Hek293T; assay: as above; settings: Gynecologic cancer cell panel viability, ATPlite luminescence, 48 h, control line for the selectivity index; series mostly up to 57.5 µM
Summary of the method: as §1

[6] = test system: JEG-3; assay: as above; settings: Gynecologic cancer cell panel viability, ATPlite luminescence, 48 h; series mostly up to 57.5 µM
Summary of the method: as §1

[7] = test system: OV90; assay: as above; settings: Gynecologic cancer cell panel viability, ATPlite luminescence, 48 h; series mostly up to 57.5 µM
Summary of the method: as §1

[8] = test system: PA-1; assay: as above; settings: Gynecologic cancer cell panel viability, ATPlite luminescence, 48 h; series mostly up to 57.5 µM
Summary of the method: as §1

[9] = test system: SKOV3; assay: as above; settings: Gynecologic cancer cell panel viability, ATPlite luminescence, 48 h; series mostly up to 57.5 µM
Summary of the method: as §1

[10] = test system: Tov-21-G; assay: as above; settings: Gynecologic cancer cell panel viability, ATPlite luminescence, 48 h; series mostly up to 57.5 µM
Summary of the method: as §1

[11] = test system: Tov112D; assay: as above; settings: Gynecologic cancer cell panel viability, ATPlite luminescence, 48 h; series mostly up to 57.5 µM
Summary of the method: as §1

[12] = Drug repurposing screens with cells derived from glioblastoma tumor samples (AID 1345199); settings: GBM patient neurospheres viability, ATP luminescence, 48 h; note: nearly all actives have a fitted effect of over 40% in size; note: potency is the fitted concentration of half-maximal effect; for activity, negative = cell killing: % is set by controls: 0 for no effect and ±100 for the full control effect
Summary of the method: (§2)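 Primary testing used CD133+ neurospheres from four GBM patients, seven concentrations, 48 h exposure and ATP-based viability; confirmation added three slower-growing patient lines.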

[13] = test system: astro; assay: as above; settings: viability, ATP luminescence, 48 h; series mostly up to 45.9 µM
Summary of the method: as §2

[14] = qHTS assay to identify inhibitors of the type 1 interferon - major histocompatibility complex class I in skeletal muscle: Counter screen cell viability and HiBit confirmation (AID 1347412); settings: iHSKM muscle cells + IFN-b, HiBiT or CellTiter-Glo, 24 h; Potency: HiBiT unless noted; Viability, at 45.9 µM (top of the series); note: % is set by controls: 0 for no effect and ±100 for the full control effect; nearly all actives have a fitted effect of over 60% in size
Summary of the method: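 Human myoblast knock-in line, 4.0 ng/ml IFN-beta stimulation, 24 h compound treatment. Endpoints: HiBiT lytic luminescence (HLA-B level) and CellTiter Glo (ATP). Dosing 12 concentrations, 3-fold steps, 46 uM highest final.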

[15] = molecular target: Nuclear receptor subfamily 1 group I member 2 (Rattus norvegicus) (UniProt Q9R1A7); assay: qHTS assay for small molecule activators of the rat pregnane X receptor (rPXR) signaling pathway (AID 651751; call rule not given here; note: 0% is about no effect); settings: rPXR reporter cells, luciferase (One-Glo), 24 h
Nuclear receptor subfamily 1 group I member 2 (Rattus norvegicus), sequence (Q9R1A7 whole entry, looked up): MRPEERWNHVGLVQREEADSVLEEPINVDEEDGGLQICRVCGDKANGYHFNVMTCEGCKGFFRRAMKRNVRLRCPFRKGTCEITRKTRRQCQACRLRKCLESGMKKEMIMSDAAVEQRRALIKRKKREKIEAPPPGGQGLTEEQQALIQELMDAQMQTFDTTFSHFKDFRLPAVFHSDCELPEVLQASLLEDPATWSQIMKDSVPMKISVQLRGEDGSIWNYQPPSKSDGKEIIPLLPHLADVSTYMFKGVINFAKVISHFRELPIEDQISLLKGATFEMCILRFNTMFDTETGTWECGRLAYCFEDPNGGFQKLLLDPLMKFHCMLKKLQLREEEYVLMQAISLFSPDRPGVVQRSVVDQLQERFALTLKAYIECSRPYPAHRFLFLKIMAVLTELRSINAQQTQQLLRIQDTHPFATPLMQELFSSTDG

[16] = qHTS assay for small molecule activators of the human pregnane X receptor (PXR) signaling pathway (AID 720659; call rule not given here; note: 0% is about no effect)
[17] = at 45.9 µM (top of the series), tumour line B
[18] = at 45.9 µM (top of the series), tumour line D
[19] = at 46 µM (top of the series), tumour line A
[20] = at 46.1 µM (top of the series), tumour line C

NC(CO)(CO)CO
inactive: Potency [1] | Potency [2] | Potency [3] | Potency [4] | Potency [5] | Potency [6] | Potency [7] | Potency [8] | Potency [9] | Potency [10] | Potency [11] | activity, negative = cell killing [12, 17] -1.58% | activity, negative = cell killing [12, 18] 6.44% | activity, negative = cell killing [12, 19] -13.6% | activity, negative = cell killing [12, 20] 0.171% | Potency [13]

CN1CCC[C@@H]1c1cccnc1
inactive: Potency [1] | Potency [2] | Potency [3] | Potency [4] | Potency [5] | Potency [6] | Potency [7] | Potency [8] | Potency [9] | Potency [10] | Potency [11] | activity, negative = cell killing [12, 17] -7.48% | activity, negative = cell killing [12, 18] -12.9% | activity, negative = cell killing [12, 19] -29.1% | activity, negative = cell killing [12, 20] -0.391% | Potency [13]

COc1cccc(OC)c1C(=O)N[C@@H]1C(=O)N2[C@@H]1SC(C)(C)[C@@H]2C(=O)O
inactive: Potency [1] | Potency [2] | Potency [3] | Potency [4] | Potency [5] | Potency [6] | Potency [7] | Potency [8] | Potency [9] | Potency [10] | Potency [11] | activity, negative = cell killing [12, 17] -0.637% | activity, negative = cell killing [12, 18] -7.13% | activity, negative = cell killing [12, 19] -15.4% | activity, negative = cell killing [12, 20] 14.7% | Potency [13]

C[C@]12C=CC(=O)C=C1[C@@H](F)C[C@@H]1[C@@H]2[C@@H](O)C[C@@]2(C)[C@H]1CC[C@]2(O)C(=O)CO
inactive: Potency [1] | Potency [2] | Potency [3] | Potency [4] | Potency [5] | Potency [6] | Potency [7] | Potency [8] | Potency [9] | Potency [10] | Potency [11] | activity, negative = cell killing [12, 17] -7.25% and -6.51% | activity, negative = cell killing [12, 18] -13.8% and -3.47% | activity, negative = cell killing [12, 19] -18% | activity, negative = cell killing [12, 20] -19.6% and -9.59% | Potency [13] | Potency [14]

c1ccc(CNCCNCc2ccccc2)cc1
active: Potency ([12]; tumour line A) 22.4 µM
inactive: Potency [1] | Potency [2] | Potency [3] | Potency [4] | Potency [5] | Potency [6] | Potency [7] | Potency [8] | Potency [9] | Potency [10] | Potency [11] | activity, negative = cell killing [12, 17] -9.72% | activity, negative = cell killing [12, 18] -12.2% | activity, negative = cell killing [12, 20] -25.1% | Potency [13]

Nc1ccc(/C=C/c2ccc(N)cc2S(=O)(=O)O)c(S(=O)(=O)O)c1
inactive: activity change, negative = cytotoxicity [1] -5.63% [at 0.462 µM] | activity change, negative = cytotoxicity [2] -23.3% [at 0.462 µM] | activity change, negative = cytotoxicity [3] 1.34% [at 0.462 µM] | activity change, negative = cytotoxicity [4] 9.69% [at 0.462 µM] | activity change, negative = cytotoxicity [5] 4.03% [at 0.462 µM] | activity change, negative = cytotoxicity [6] -1.28% [at 0.462 µM] | activity change, negative = cytotoxicity [7] 2.33% [at 0.462 µM] | activity change, negative = cytotoxicity [8] 4.94% [at 0.462 µM] | activity change, negative = cytotoxicity [9] -10.7% [at 0.462 µM] | activity change, negative = cytotoxicity [10] 0.128% [at 0.462 µM] | activity change, negative = cytotoxicity [11] 3.4% [at 0.462 µM] | activity, negative = cell killing [12, 17] -7.96% | activity, negative = cell killing [12, 18] -14.3% | activity, negative = cell killing [12, 19] -15.5% | activity, negative = cell killing [12, 20] -2.52% | Potency [13]

CCN1CCCC1=O
inactive: Potency [1] | Potency [2] | Potency [3] | Potency [4] | Potency [5] | Potency [6] | Potency [7] | Potency [8] | Potency [9] | Potency [10] | Potency [11] | activity, negative = cell killing [12, 17] -8.97% | activity, negative = cell killing [12, 18] 9.06% | activity, negative = cell killing [12, 19] -27.1% | activity, negative = cell killing [12, 20] 2.13% | Potency [13]

CC[N+](CC)(CCNC(=O)C(=O)NCC[N+](CC)(CC)Cc1ccccc1Cl)Cc1ccccc1Cl
inactive: Potency [1] | Potency [2] | Potency [3] | Potency [4] | Potency [5] | Potency [6] | Potency [7] | Potency [8] | Potency [9] | Potency [10] | Potency [11] | activity, negative = cell killing [12, 17] -6.34% | activity, negative = cell killing [12, 18] -19.6% | activity, negative = cell killing [12, 19] -23.4% | activity, negative = cell killing [12, 20] 15.3% | Potency [13]

CCOC(=O)OC(C)OC1=C(C(=O)Nc2ccccn2)N(C)S(=O)(=O)c2ccccc21 (stereo not drawn)
inactive: Potency [1] | Potency [2] | Potency [3] | Potency [4] | Potency [5] | Potency [6] | Potency [7] | Potency [8] | Potency [9] | Potency [10] | Potency [11] | activity, negative = cell killing [12, 17] -23.8% | activity, negative = cell killing [12, 18] -1.93% | activity, negative = cell killing [12, 20] 20.6% | Potency [13]

Nc1ccc(C(=O)O)cc1
inactive: Potency [1] | Potency [2] | Potency [3] | Potency [4] | Potency [5] | Potency [6] | Potency [7] | Potency [8] | Potency [9] | Potency [10] | Potency [11] | activity, negative = cell killing [12, 17] -6.59% | activity, negative = cell killing [12, 18] -1.8% | activity, negative = cell killing [12, 19] -31.3% | activity, negative = cell killing [12, 20] -10.3% | Potency [13] | max response [15] -6.06% | outcome [16]

O=C(O)CCCCC(=O)O
inactive: Potency [1] | Potency [2] | Potency [3] | Potency [4] | Potency [5] | Potency [6] | Potency [7] | Potency [8] | Potency [9] | Potency [10] | Potency [11] | activity, negative = cell killing [12, 17] 11.6% | activity, negative = cell killing [12, 18] -7.89% | activity, negative = cell killing [12, 19] -0.455% | activity, negative = cell killing [12, 20] 0.572% | Potency [13] | max response [15] -0.0429% | outcome [16]

CC(C)(Oc1ccc(Cl)cc1)C(=O)O
inactive: Potency [1] | Potency [2] | Potency [3] | Potency [4] | Potency [5] | Potency [6] | Potency [7] | Potency [8] | Potency [9] | Potency [10] | Potency [11] | activity, negative = cell killing [12, 17] -11.3% | activity, negative = cell killing [12, 18] 2.87% | activity, negative = cell killing [12, 19] -14.8% | activity, negative = cell killing [12, 20] -3.07% | Potency [13] | max response [15] -4.53% | outcome [16]
